Measurements published in PubChem BioAssay AID1159580 (chemical genetic matrix, 2015).
Several values for one entry are separate records, joined by “and”; a condition that tells them apart may be missing. Identical values can stand only once. About 2,000 (36%) of roughly 5,500 compounds were called active. Another 18% or so got no clear call; they are omitted. The list shows a part of the results. Unmarked numbers belong to inactive results. No stated cut-off is given here; in the data, active means normalized growth mostly below about 0.91 (no sharp cut-off); inconclusive means no clear call, values can overlap the other calls; inactive means mostly above about 0.92.

Test: chemical genetic growth profiling, strain panel (AID 1159580);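 further: tested at 20 µM; growth read once vehicle control cultures reached saturation at 30 °C; 1 = growth at the plate median or of vehicle wells; lower values mean less growth of the strain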
Settings: growth OD

O=C1C(=O)c2ccccc2C(O)=C1C1CCC(c2ccc(Cl)cc2)CC1 (configuration not stated)
normalized growth (S. cerevisiae deletion strains, locus YAL013W, strain DEP1, hits give low values): 1.01
normalized growth (S. cerevisiae deletion strains, locus YBR021W, strain FUR4, hits give low values): 0.992
normalized growth (S. cerevisiae deletion strains, locus YBR229C, strain ROT2, hits give low values): 0.985
normalized growth (S. cerevisiae deletion strains, locus YCL029C, strain bik1, hits give low values): 0.992
normalized growth (S. cerevisiae deletion strains, locus YDL035C, strain GPR1, hits give low values): 0.993
normalized growth (S. cerevisiae deletion strains, locus YDL074C, strain BRE1, hits give low values): 0.975
normalized growth (S. cerevisiae deletion strains, locus YDL101C, strain DUN1, hits give low values): 0.996
normalized growth (S. cerevisiae deletion strains, locus YDL134C, strain PPH21, hits give low values): 0.983
normalized growth (S. cerevisiae deletion strains, locus YDL185W, strain tfp1, hits give low values): 1.01
normalized growth (S. cerevisiae deletion strains, locus YDL192W, strain arf1, hits give low values): 0.997
normalized growth (S. cerevisiae deletion strains, locus YDR101C, strain arx1, hits give low values): 0.991
normalized growth (S. cerevisiae deletion strains, locus YDR150W, strain NUM1, hits give low values): 1.01
normalized growth (S. cerevisiae deletion strains, locus YDR162C, strain NBP2, hits give low values): 0.997
normalized growth (S. cerevisiae deletion strains, locus YDR318W, strain mcm21, hits give low values): 0.98
normalized growth (S. cerevisiae deletion strains, locus YDR388W, hits give low values): 0.981
normalized growth (S. cerevisiae deletion strains, locus YDR502C, strain sam2, hits give low values): 1
normalized growth (S. cerevisiae deletion strains, locus YEL061C, strain CIN8, hits give low values): 0.996
normalized growth (S. cerevisiae deletion strains, locus YER110C, hits give low values): 0.991
normalized growth (S. cerevisiae deletion strains, locus YER155C, strain BEM2, hits give low values): 0.983
normalized growth (S. cerevisiae deletion strains, locus YER167W, strain BCK2, hits give low values): 1.01
normalized growth (S. cerevisiae deletion strains, locus YGL078C, strain dbp3, hits give low values): 1
normalized growth (S. cerevisiae deletion strains, locus YGL086W, strain mad1, hits give low values): 0.988
normalized growth (S. cerevisiae deletion strains, locus YGL248W, strain PDE1, hits give low values): 0.998
normalized growth (S. cerevisiae deletion strains, locus YGR078C, strain PAC10, hits give low values): 0.996
normalized growth (S. cerevisiae deletion strains, locus YGR135W, strain pre9, hits give low values): 0.991
normalized growth (S. cerevisiae deletion strains, locus YGR229C, strain SMI1, hits give low values): 1
normalized growth (S. cerevisiae deletion strains, locus YGR252W, strain gcn5, hits give low values): 0.946
normalized growth (S. cerevisiae deletion strains, locus YHR030C, strain SLT2, hits give low values): 0.998 and 1.01
normalized growth (S. cerevisiae deletion strains, locus YHR079C, strain IRE1 (second series), hits give low values): 0.987
normalized growth (S. cerevisiae deletion strains, locus YHR079C, strain IRE1, hits give low values): 1.01
normalized growth (S. cerevisiae deletion strains, locus YHR094C, strain hxt1, hits give low values): 0.98
normalized growth (S. cerevisiae deletion strains, locus YHR129C, strain ARP1, hits give low values): 0.988
normalized growth (S. cerevisiae deletion strains, locus YHR200W, strain rpn10, hits give low values): 0.981
normalized growth (S. cerevisiae deletion strains, locus YIL066C, strain RNR3, hits give low values): 0.989
normalized growth (S. cerevisiae deletion strains, locus YIL073C, strain SPO22, hits give low values): 0.884
normalized growth (S. cerevisiae deletion strains, locus YIL125W, strain kgd1, hits give low values): 0.996
normalized growth (S. cerevisiae deletion strains, locus YIR030C, strain dcg1, hits give low values): 0.997
normalized growth (S. cerevisiae deletion strains, locus YJL095W, strain BCK1, hits give low values): 0.949 and 1.01
normalized growth (S. cerevisiae deletion strains, locus YJL134W, strain LCB3, hits give low values): 0.988
normalized growth (S. cerevisiae deletion strains, locus YJL168C, strain set2, hits give low values): 0.977
normalized growth (S. cerevisiae deletion strains, locus YJL187C, strain SWE1 (second series), hits give low values): 0.992
normalized growth (S. cerevisiae deletion strains, locus YJR043C, strain POL32, hits give low values): 1
normalized growth (S. cerevisiae deletion strains, locus YJR066W, strain TOR1, hits give low values): 0.963
normalized growth (S. cerevisiae deletion strains, locus YJR075W, strain HOC1, hits give low values): 0.996
normalized growth (S. cerevisiae deletion strains, locus YKL009W, strain mrt4, hits give low values): 0.997
normalized growth (S. cerevisiae deletion strains, locus YKL068W, hits give low values): 0.997
normalized growth (S. cerevisiae deletion strains, locus YKL085W, strain MDH1 (second series), hits give low values): 0.989
normalized growth (S. cerevisiae deletion strains, locus YKL085W, strain MDH1, hits give low values): 0.989
normalized growth (S. cerevisiae deletion strains, locus YKL190W, strain CNB1, hits give low values): 0.99
normalized growth (S. cerevisiae deletion strains, locus YKR001C, strain vps1, hits give low values): 0.947
normalized growth (S. cerevisiae deletion strains, locus YLR039C, strain RIC1, hits give low values): 0.876
normalized growth (S. cerevisiae deletion strains, locus YLR058C, strain SHM2, hits give low values): 0.988
normalized growth (S. cerevisiae deletion strains, locus YLR102C, strain apc9, hits give low values): 0.988
normalized growth (S. cerevisiae deletion strains, locus YLR113W, strain HOG1, hits give low values): 1.05
normalized growth (S. cerevisiae deletion strains, locus YLR262C, strain YPT6, hits give low values): 0.936
normalized growth (S. cerevisiae deletion strains, locus YLR268W, strain sec22, hits give low values): 0.972
normalized growth (S. cerevisiae deletion strains, locus YLR330W, strain CHS5, hits give low values): 0.988
normalized growth (S. cerevisiae deletion strains, locus YLR342W, strain FKS1 (second series), hits give low values): 0.951
normalized growth (S. cerevisiae deletion strains, locus YLR371W, strain rom2, hits give low values): 1
normalized growth (S. cerevisiae deletion strains, locus YLR418C, strain cdc73, hits give low values): 0.987
normalized growth (S. cerevisiae deletion strains, locus YML016C, strain PPZ1, hits give low values): 0.969
normalized growth (S. cerevisiae deletion strains, locus YML032C, strain rad52, hits give low values): 1.01
normalized growth (S. cerevisiae deletion strains, locus YML124C, strain tub3, hits give low values): 0.994
normalized growth (S. cerevisiae deletion strains, locus YMR078C, strain ctf18, hits give low values): 0.974
normalized growth (S. cerevisiae deletion strains, locus YMR223W, strain ubp8, hits give low values): 0.981
normalized growth (S. cerevisiae deletion strains, locus YMR263W, strain SAP30, hits give low values): 0.999
normalized growth (S. cerevisiae deletion strains, locus YMR307W, strain GAS1, hits give low values): 0.924
normalized growth (S. cerevisiae deletion strains, locus YNL067W, strain RPL9B, hits give low values): 0.997
normalized growth (S. cerevisiae deletion strains, locus YNL128W, strain TEP1, hits give low values): 1.01
normalized growth (S. cerevisiae deletion strains, locus YNL153C, strain GIM3, hits give low values): 0.989
normalized growth (S. cerevisiae deletion strains, locus YNL183C, strain NPR1, hits give low values): 0.977
normalized growth (S. cerevisiae deletion strains, locus YNL233W, strain BNI4, hits give low values): 0.987
normalized growth (S. cerevisiae deletion strains, locus YNL250W, strain rad50, hits give low values): 0.997
normalized growth (S. cerevisiae deletion strains, locus YNL271C, strain bni1, hits give low values): 0.991
normalized growth (S. cerevisiae deletion strains, locus YNL298W, strain CLA4, hits give low values): 0.996
normalized growth (S. cerevisiae deletion strains, locus YNL307C, strain MCK1, hits give low values): 0.836 (active)
normalized growth (S. cerevisiae deletion strains, locus YNL322C, strain KRE1, hits give low values): 1
normalized growth (S. cerevisiae deletion strains, locus YNR052C, strain pop2, hits give low values): 0.982
normalized growth (S. cerevisiae deletion strains, locus YOL006C, strain TOP1, hits give low values): 0.903
normalized growth (S. cerevisiae deletion strains, locus YOL012C, strain htz1): 1.05
normalized growth (S. cerevisiae deletion strains, locus YOL147C, strain pex11, hits give low values): 0.986
normalized growth (S. cerevisiae deletion strains, locus YOR061W, strain CKA2, hits give low values): 0.98
normalized growth (S. cerevisiae deletion strains, locus YOR069W, strain VPS5, hits give low values): 0.991
normalized growth (S. cerevisiae deletion strains, locus YOR136W, strain idh2, hits give low values): 1
normalized growth (S. cerevisiae deletion strains, locus YOR144C, strain elg1, hits give low values): 0.988
normalized growth (S. cerevisiae deletion strains, locus YOR184W, strain ser1, hits give low values): 0.984
normalized growth (S. cerevisiae deletion strains, locus YOR231W, strain MKK1, hits give low values): 1.03
normalized growth (S. cerevisiae deletion strains, locus YOR316C, strain cot1, hits give low values): 0.991
normalized growth (S. cerevisiae deletion strains, locus YPL055C, strain LGE1, hits give low values): 0.996
normalized growth (S. cerevisiae deletion strains, locus YPL241C, strain CIN2, hits give low values): 0.997
normalized growth (S. cerevisiae deletion strains, locus YPL256C, strain CLN2, hits give low values): 1.03
normalized growth (S. cerevisiae deletion strains, locus YPR119W, strain clb2, hits give low values): 0.984
normalized growth (S. cerevisiae deletion strains, locus YPR141C, strain kar3, hits give low values): 1
normalized growth (S. cerevisiae deletion strains, locus YPR163C, strain tif3, hits give low values): 0.993
normalized growth (S. cerevisiae deletion strains, locus YPR167C, strain met16, hits give low values): 0.995
normalized growth (S. cerevisiae deletion strains, strain wtn01, hits give low values): 0.998
normalized growth (S. cerevisiae strains, strain wild type, hits give low values): 0.999
